# Test results: the supplement of paper PMC11732987, “Enantioselective OTUD7B fragment discovery through chemoproteomics screening and high-throughput optimisation” (Communications Chemistry, 2025)
# A number with no mark means an inactive call.
# Experiments:
# Assay in all cases: log2 ratio of Biotin-Ahx-Ub-VS probe labelling (fragment/DMSO); higher = less target engagement (more negative = stronger competition), active = hit call of the paper (q ≤ 0.05, log2 ratio ≤ -1)
# Conditions in all cases: compound concentration: 200 uM; treatment time: 3 h
# UniProt O00507 = target: UniProt O00507
# In short: (§1)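 HEK293T lysate (495 µg per sample, in Tris/CHAPS/IGEPAL buffer with protease inhibitors) was treated in triplicate with fragment at 200 µM or with DMSO for 3 h. It was then treated with Biotin-Ahx-Ub-VS (0.5 µM final) for 1 h. Labelled DUBs were NeutrAvidin-enriched, digested with LysC and trypsin, and run by diaPASEF LC-MS/MS. Spectronaut label-free quantities were global-median-normalised. Values are average log2 ratios fragment/DMSO by unpaired t-test, using proteins with ≥2 unique peptides.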
# UniProt P51784 = target: UniProt P51784
# In short: as §1
# UniProt Q5T2D3 = target: T1, UniProt Q5T2D3
# T1 sequence (whole entry): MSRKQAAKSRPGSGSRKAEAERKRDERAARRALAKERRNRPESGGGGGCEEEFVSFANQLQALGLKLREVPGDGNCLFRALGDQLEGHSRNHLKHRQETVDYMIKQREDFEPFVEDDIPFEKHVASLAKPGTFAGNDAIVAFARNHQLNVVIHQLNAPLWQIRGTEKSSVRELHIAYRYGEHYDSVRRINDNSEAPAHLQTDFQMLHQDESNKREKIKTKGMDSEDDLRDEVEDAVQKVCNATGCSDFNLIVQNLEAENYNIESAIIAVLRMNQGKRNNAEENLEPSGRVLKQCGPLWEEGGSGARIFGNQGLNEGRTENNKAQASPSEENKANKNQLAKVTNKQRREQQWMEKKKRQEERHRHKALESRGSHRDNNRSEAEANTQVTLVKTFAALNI
# In short: as §1
# UniProt Q8TE49 = target: T2, UniProt Q8TE49
# T2 sequence (whole entry): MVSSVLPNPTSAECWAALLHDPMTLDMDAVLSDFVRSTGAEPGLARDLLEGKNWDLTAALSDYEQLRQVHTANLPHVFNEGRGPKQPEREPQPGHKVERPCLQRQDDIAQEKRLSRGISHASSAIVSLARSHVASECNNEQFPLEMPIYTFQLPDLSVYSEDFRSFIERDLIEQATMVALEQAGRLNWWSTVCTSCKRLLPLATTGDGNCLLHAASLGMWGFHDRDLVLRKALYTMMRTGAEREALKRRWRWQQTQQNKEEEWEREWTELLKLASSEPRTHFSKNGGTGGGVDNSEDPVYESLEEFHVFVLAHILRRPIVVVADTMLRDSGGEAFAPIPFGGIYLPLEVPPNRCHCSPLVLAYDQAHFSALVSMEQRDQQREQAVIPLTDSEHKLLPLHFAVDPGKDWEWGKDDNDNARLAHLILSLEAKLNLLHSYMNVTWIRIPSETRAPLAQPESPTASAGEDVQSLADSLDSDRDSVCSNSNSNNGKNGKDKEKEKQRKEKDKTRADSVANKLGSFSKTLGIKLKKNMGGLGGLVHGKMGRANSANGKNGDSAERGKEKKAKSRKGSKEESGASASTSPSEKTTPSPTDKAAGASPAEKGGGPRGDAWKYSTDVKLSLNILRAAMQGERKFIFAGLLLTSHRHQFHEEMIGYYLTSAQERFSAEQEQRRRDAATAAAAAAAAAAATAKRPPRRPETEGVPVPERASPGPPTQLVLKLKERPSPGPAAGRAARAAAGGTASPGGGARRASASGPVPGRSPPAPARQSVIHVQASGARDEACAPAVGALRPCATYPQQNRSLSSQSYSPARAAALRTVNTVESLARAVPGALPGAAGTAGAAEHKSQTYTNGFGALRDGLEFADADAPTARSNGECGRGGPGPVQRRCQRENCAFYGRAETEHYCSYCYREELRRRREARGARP
# In short: as §1
# UniProt Q9P2H5 = target: T3, UniProt Q9P2H5
# T3 sequence (whole entry): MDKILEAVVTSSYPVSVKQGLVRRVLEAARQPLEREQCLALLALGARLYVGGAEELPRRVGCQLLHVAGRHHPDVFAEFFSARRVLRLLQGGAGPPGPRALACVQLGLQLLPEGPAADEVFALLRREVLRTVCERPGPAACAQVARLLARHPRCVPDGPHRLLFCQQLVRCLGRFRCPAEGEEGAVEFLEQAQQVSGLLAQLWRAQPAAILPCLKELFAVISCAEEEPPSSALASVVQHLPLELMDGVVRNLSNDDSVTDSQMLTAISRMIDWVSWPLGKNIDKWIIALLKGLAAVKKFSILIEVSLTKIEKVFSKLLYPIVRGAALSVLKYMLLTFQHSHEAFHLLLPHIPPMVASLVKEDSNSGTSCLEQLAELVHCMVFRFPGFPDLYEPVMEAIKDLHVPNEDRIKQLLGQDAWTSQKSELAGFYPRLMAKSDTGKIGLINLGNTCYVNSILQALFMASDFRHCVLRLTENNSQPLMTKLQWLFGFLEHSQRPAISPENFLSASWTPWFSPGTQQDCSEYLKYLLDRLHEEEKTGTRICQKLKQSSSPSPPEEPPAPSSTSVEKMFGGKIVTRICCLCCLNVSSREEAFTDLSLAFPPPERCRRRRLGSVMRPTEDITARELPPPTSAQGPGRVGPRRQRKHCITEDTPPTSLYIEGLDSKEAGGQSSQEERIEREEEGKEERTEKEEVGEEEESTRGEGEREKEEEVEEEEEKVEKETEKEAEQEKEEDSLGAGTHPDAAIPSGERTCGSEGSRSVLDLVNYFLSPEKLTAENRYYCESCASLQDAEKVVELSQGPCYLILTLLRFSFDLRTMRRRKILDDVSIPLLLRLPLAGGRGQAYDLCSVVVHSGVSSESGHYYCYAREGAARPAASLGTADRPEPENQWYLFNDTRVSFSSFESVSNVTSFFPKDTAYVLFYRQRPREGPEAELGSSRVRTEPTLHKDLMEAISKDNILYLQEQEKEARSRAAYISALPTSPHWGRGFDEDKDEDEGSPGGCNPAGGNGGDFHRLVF
# In short: as §1
# UniProt Q9UGI0 = target: T4, UniProt Q9UGI0
# T4 sequence (whole entry): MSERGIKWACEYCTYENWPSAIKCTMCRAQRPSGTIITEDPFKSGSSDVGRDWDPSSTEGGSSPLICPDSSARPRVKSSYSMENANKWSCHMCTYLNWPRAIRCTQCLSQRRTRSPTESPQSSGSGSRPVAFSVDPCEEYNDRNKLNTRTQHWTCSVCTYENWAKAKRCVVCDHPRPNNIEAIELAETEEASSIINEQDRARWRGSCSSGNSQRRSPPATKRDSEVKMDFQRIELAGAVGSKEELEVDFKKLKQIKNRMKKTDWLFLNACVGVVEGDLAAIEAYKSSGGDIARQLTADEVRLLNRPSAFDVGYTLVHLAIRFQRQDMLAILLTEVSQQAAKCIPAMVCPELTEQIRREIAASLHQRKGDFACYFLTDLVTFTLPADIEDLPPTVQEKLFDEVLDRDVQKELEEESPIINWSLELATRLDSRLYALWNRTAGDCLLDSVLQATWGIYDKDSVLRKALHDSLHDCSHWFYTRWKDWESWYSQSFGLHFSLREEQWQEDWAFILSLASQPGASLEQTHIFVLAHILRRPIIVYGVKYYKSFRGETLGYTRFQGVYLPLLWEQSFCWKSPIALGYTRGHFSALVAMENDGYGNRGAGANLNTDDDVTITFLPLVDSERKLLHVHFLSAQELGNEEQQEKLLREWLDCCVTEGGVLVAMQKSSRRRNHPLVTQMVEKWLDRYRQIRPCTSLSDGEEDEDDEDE
# In short: as §1
# YOD1 = target: T5, YOD1 (UniProt Q5VVQ6)
# T5 sequence (whole entry): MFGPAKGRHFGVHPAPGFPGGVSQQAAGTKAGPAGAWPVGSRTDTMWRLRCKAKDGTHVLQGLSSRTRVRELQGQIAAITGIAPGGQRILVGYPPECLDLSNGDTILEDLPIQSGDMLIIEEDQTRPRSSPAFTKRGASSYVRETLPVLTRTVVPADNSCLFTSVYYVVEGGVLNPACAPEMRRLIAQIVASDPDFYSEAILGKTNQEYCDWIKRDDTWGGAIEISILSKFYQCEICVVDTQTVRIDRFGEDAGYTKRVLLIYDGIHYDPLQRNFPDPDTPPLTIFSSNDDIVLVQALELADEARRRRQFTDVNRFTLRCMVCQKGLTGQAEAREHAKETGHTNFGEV
# In short: as §1
# Sequence of UniProt O00507 (O00507 whole entry, the tested form may be a part): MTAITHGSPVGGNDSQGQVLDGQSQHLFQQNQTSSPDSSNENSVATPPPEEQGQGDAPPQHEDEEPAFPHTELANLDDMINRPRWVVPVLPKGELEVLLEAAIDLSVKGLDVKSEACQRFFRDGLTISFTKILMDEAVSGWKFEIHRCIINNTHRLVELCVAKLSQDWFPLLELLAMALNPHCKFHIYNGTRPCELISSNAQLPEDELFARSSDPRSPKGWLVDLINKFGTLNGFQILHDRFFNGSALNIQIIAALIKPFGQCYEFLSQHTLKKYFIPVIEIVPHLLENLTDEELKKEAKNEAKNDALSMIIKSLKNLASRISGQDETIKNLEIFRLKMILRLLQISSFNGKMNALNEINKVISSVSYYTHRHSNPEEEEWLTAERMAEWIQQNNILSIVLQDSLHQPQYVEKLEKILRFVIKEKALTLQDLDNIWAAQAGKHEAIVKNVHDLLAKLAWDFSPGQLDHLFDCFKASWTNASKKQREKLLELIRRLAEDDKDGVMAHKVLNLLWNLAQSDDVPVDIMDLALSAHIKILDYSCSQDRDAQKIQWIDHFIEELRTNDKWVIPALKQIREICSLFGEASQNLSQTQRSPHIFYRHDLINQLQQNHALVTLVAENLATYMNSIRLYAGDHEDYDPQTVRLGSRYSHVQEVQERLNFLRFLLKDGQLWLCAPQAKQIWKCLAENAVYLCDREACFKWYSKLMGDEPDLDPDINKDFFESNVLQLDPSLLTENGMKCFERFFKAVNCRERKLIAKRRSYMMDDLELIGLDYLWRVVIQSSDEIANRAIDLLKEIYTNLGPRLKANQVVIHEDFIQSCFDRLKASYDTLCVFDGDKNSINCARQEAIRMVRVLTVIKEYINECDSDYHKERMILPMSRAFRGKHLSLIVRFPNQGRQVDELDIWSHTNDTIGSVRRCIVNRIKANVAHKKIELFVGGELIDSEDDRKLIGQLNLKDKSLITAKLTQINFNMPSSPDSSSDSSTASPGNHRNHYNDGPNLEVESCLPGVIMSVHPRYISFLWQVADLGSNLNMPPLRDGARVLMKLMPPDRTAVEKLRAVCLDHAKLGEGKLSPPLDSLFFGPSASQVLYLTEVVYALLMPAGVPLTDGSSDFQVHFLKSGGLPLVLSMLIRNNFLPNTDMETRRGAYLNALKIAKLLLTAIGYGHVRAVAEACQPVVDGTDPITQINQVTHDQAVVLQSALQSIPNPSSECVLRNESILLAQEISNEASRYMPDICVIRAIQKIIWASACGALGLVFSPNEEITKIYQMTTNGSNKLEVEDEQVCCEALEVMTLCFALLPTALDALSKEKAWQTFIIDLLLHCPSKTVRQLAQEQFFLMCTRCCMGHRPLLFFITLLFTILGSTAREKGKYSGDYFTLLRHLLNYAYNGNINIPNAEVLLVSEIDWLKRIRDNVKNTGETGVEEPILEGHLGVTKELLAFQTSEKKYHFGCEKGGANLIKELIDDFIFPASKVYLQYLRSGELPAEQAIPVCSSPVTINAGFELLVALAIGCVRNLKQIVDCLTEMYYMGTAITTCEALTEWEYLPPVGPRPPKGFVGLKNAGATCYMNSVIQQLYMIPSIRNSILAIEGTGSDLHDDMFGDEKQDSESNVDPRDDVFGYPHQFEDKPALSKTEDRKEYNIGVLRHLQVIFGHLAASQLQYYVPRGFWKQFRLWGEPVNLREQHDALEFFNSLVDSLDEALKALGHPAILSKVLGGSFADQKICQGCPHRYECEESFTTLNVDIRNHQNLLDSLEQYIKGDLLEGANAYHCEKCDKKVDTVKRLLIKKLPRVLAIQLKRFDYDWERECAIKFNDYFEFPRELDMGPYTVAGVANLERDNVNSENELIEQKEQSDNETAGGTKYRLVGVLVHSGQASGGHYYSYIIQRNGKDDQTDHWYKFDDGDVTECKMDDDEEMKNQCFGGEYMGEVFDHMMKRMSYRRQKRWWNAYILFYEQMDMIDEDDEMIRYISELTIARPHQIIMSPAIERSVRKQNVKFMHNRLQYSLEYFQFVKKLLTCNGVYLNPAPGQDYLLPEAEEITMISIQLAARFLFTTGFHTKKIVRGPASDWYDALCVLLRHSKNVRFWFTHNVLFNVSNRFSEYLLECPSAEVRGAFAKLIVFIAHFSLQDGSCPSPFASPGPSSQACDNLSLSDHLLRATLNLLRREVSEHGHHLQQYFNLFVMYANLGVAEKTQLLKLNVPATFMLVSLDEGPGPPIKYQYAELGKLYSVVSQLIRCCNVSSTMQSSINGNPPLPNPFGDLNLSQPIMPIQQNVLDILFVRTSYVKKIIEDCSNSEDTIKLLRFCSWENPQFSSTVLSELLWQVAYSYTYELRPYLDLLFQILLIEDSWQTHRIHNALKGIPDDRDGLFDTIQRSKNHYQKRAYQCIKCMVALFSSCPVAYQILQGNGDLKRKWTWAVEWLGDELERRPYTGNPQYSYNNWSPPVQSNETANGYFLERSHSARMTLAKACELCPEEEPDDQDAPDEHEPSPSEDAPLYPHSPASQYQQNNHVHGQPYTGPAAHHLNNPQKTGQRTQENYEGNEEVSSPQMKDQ
# Sequence of UniProt P51784 (P51784 whole entry): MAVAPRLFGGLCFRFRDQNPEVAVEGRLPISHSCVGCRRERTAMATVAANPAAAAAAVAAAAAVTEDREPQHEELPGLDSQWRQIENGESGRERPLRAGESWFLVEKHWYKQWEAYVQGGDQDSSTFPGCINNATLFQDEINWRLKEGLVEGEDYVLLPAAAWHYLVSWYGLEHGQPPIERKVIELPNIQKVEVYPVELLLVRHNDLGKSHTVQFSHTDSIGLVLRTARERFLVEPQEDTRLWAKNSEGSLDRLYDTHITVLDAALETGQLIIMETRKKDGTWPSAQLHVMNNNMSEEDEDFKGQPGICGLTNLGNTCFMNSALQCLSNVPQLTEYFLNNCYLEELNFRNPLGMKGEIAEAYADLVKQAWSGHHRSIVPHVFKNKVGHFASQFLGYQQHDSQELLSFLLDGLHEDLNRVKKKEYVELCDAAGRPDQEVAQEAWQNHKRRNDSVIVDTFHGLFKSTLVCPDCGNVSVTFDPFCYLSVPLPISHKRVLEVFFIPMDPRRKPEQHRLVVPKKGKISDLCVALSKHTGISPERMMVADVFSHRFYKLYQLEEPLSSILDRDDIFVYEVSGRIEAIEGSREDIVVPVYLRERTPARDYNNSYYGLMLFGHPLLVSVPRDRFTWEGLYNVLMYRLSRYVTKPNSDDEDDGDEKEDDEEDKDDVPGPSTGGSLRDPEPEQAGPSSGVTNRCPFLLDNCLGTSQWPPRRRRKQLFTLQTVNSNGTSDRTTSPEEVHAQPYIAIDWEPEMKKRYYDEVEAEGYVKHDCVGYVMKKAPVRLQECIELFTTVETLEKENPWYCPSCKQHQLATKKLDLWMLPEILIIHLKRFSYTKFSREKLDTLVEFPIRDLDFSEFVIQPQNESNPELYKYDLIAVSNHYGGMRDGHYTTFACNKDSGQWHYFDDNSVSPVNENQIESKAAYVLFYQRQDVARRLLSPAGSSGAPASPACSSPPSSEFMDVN
Compound,log2 ratio of Biotin-Ahx-Ub-VS probe labelling (UniProt O00507),log2 ratio of Biotin-Ahx-Ub-VS probe labelling (UniProt P51784),log2 ratio of Biotin-Ahx-Ub-VS probe labelling (UniProt Q5T2D3),log2 ratio of Biotin-Ahx-Ub-VS probe labelling (UniProt Q8TE49),log2 ratio of Biotin-Ahx-Ub-VS probe labelling (UniProt Q9P2H5),log2 ratio of Biotin-Ahx-Ub-VS probe labelling (UniProt Q9UGI0),log2 ratio of Biotin-Ahx-Ub-VS probe labelling (YOD1)
CC1(NC(=O)CCl)CCS(=O)(=O)C1 (stereo unspecified),-0.402,-0.612,-0.858,-1.44 (active),-0.61,-0.698,-0.754
CN(C(=O)CCl)c1nc2ccccc2s1,0.257,-0.083,-0.0566,-0.558,-0.266,-1.12 (active),0.155
CC(NC(=O)CCl)c1cccc(Cl)c1 (stereo unspecified),-0.176,-0.0638,-0.271,-0.632,-0.25,-1.18 (active),-0.167
CN(CCc1ncc(Br)cn1)C(=O)CCl.Cl,-0.225,-0.0725,-0.508,-1.75 (active),-0.437,-0.752,0.0394
O=C(CCl)N1CCOC(c2cccc(F)c2)C1 (stereo unspecified),0.244,-0.328,-0.182,-1.26 (active),-0.416,-1.44 (active),-0.0782
O=C(CCl)N[C@H]1CC[C@@H](CO)CC1,-0.725,-0.788,-0.746,-1.32 (active),-0.775,-0.944,-0.784
CN1c2ccccc2C(NC(=O)CCl)CS1(=O)=O (stereo unspecified),-0.0151,-0.0186,-0.275,-2.63 (active),-0.164,-0.46,-0.0718
O=C(CCl)N1CCC(c2noc3cc(F)ccc23)CC1,-0.609,0.00105,-0.212,-0.807,-0.0991,-1.02 (active),-0.0109
CNC(=O)C1(NC(=O)CCl)CCCCC1,0.215,0.188,-0.364,-0.591,-0.0698,0.0155,-0.0513
O=C(CCl)NCc1ccc(Cl)cc1,0.318,0.0262,-0.0567,-0.395,0.00401,-0.0432,0.238
O=C(CCl)N1CCN2C(=O)CCC2C1 (stereo unspecified),0.162,0.195,-0.286,-0.3,-0.168,-0.382,0.182
Cc1cnc2[nH]cc(CCNC(=O)CCl)c2c1,-0.277,0.0378,-0.197,-0.5,0.0093,-0.444,-0.097
O=C(CCl)N1CCOC(CCc2ccccc2)C1 (stereo unspecified),-0.798,-0.097,-0.306,-0.84,-0.236,-0.876,-0.418
O=C(CCl)N(Cc1ccsc1)C1CC1,-0.302,-0.0887,-0.0506,-0.101,0.0505,-0.949,-0.0601
O=C(CCl)N1CCc2[nH]c3ccccc3c2C1,-1.27 (active),-0.429,-0.115,-0.338,-0.439,-1.68 (active),-0.2
O=C(CCl)N1CCC(c2ccn[nH]2)C1 (stereo unspecified),-0.147,-0.136,-0.179,-0.464,-0.282,-0.767,0.0756
O=C(CCl)N1CCOCC1C1CC1 (stereo unspecified),-0.0511,0.141,-0.288,-0.663,-0.279,-0.344,-0.172
CCN1C(=O)C2CN(C(=O)CCl)CCN2C1=O (stereo unspecified),0.428,0.0433,-0.0669,-0.958,-0.223,0.112,0.177
